The whole screen tested about 2,100 compounds, of which about 320 (15%) were called active. Inconclusive results (about 52%) are left out. Calls come from the whole dose curve; as a rule, active = well fitted cell-killing curve with a large enough effect; inconclusive = small, poorly fitted or top-dose-only effect, or effect the other way; inactive = flat fitted curve, though single readings scatter. Some of the results follow.
Test: Viability Counterscreen for CMV-Luciferase Assay of Inhibitors of ATXN expression; note: nearly all actives have a fitted effect of over 55% in size
Conditions: HEK-293 CMV-luciferase cells viability, protease fluorescence, 24 h; activity change, negative = cytotoxicity: at the top concentration
From the text: PI: Daniel Scoles Ph.D. University of Utah School of Medicine, Salt Lake City, Utah MLPCN Grant: NS073009 Spinocerebellar ataxia type 2 (SCA2) is a multisystem neurodegenerative disease caused by a dominantly acting mutation leading to expansion of a polyQ domain in the ataxin-2 protein (ATXN2). SCA2 patients develop progressive ataxia and later lose function in other neuronal systems. Prominent parkinsonian signs develop in some patients. Like many neurodegenerative disorders, no symptomatic or disease-modifying treatments are known. The primary objective of the proposed research is to identify compounds inhibiting ATXN2 expression and to test them for efficacy in SCA2 mouse models. We have developed a cell-based assay paired with an in vivo mouse model using identical luciferase expression constructs. This approach takes advantage of an ATXN2-luciferase transgene, with the luciferase gene flanked by the upstream and downstream portions of the ATXN2 gene. Here we describe a 5-7 dose quantitative high thoroughput screen (qHTS) for compounds lowering ATXN2 expression. We screened the NIH Molecular Libraries Small Molecule Repository (MLSMR) and NCGC's mechanistically annotated (MIPE) and drug repurposing (NPC) collections of compounds for lowering expression of an ATXN2-luciferase reporter in HEK-293 cells. The assay is a multiplexed cell viability assay to ensure target reduction in the absence of cytotoxicity. Secondary qHTS assays included a CMV-luciferase reporter expressed in HEK-293 cells as well as a biochemical assay using recombinant luciferase to detect inhibitors of the reporter enzyme. Compounds that inhibit ATXN2 expression but is not cytotoxic were selected for confirmatory and secondary screens.
PROTOCOL TABLE (as described by Inglese J, Shamu CE and Guy RK. 2007) SEQUENCE No. (e.g., 1, 2, 3, etc.); […] (e.g., Cells, Incubation, Reagent, etc.); VALUE; DESCRIPTION. 1; Cells; 4 uL; white, solid bottom, 1536-well Greiner assay plate. 2; Incubation; 2 hr; 37 degree C in 5% humidified CO2. 3; Compounds; 23 nL; Kalypsis pintool (Wako USA) equipped with a 1536-well pin head. 4; Incubation; 24 hr; 37 degree C in 5% humidfified CO2. 5; Reagent; 1 uL; Gly-Phe-7-Amino-4-trifluoromethylcoumarin. 6; Incubation; 30 min; 37 degree C in 5% humidfified CO2. 7; Detection; Fluorescence; Viewlux plate reader (PerkinElmer). 8; Reagent; 3 uL; SteadyGlo luciferase solution (Promega). 9; Incubation; 5 min; room temperature. 10; Detection; Luminescence; ViewLux plate reader (PerkinElmer). NOTES (numbers refer to Sequence numbers above) 1. HEK-293 cells expressing CMV-luciferase reporter (designated as SC cells) were suspended in phenol-red free DMEM and dispensed in assay plates using a Multidrop Combi dispenser (Thermo Fisher Scientific). 2. Assay plates were incubated. Evaporation was prevented by covering assay plates with metal lids containing holes to allow gas diffusion. 3. Compounds were added in a dose response manner with the final concentrations of 57, 11.4, 2.28, 0.46, 0.091, 0.018, 0.0037 uM. Vehicle-only plates, with DMSO being pin-transferred to columns 5-48, were inserted uniformly at the beginning and the end of each library to monitor and record any shifts in assay performance. 5. 125 uM Gly-Phe-7-Amino-4-trifluoromethylcoumarin (MP Biomedicals) working concentration was used at a final concentration of 25 uM. 7. To assess cell viability; the assay plates were read using the ViewLux high-throughput CCD imager (PerkinElmer), wherein single end-point fluorescence measurement was acquired (excitation 405/10; emission 540/25 nm). 8. Detection reagent SteadyGlo Luciferase (Promega) was added to the assay plate. 10. Luminescence is then measured on the ViewLux imager equipped with a clear emission filter using a 2 sec exposure. […]
% is set by controls: 0 for no effect and ±100 for the full control effect; potency is the fitted concentration of half-maximal effect.

Compound | activity change, negative = cytotoxicity | Potency
CCN1CCN(c2ccc(Cl)cc2NC(=O)c2ccc(-n3nc(C)cc3C)cc2)CC1 | -12.5% [at 57.5 µM] (inactive) | 
Cc1cc(C)n(CC(O)Cn2c3ccc(Cl)cc3c3cc(Cl)ccc32)c(=O)n1 (configuration not stated) | -19.8% (inactive) | 
CC(=O)c1cc(CN2CCC(C(=O)Nc3cccc(-c4cscn4)c3)CC2)cs1 | -11.1% [at 57.5 µM] (inactive) | 
[O-][n+]1onc2c1CCc1c-2nn(-c2ccccc2Cl)[n+]1[O-] |  | 25.1 µM (active)
Clc1ccc(COC(Cn2ccnc2)c2ccc(Cl)cc2Cl)c(Cl)c1 (configuration not stated) | -29.7% (inactive) | 
COc1ccc(-c2csc(N(CCCN3CCOCC3)C(=O)c3ccco3)n2)cc1 | -15.1% (inactive) | 
O=C(NC(Nc1nc2ccc([N+](=O)[O-])cc2s1)(C(F)(F)F)C(F)(F)F)c1ccccc1 |  | 0.562 µM (active)
COc1cc2nc(CN(C)Cc3ccc(SC)cc3)[nH]c(=O)c2cc1OC | -19% [at 57.5 µM] (inactive) | 
COc1ccccc1-n1c(-c2ccccc2)c[n+]2c1CCc1ccccc1-2 |  | 10 µM (active)
COc1cccc2c1C(=O)c1c(O)c3c(c(O)c1C2=O)C[C@](O)(C(C)=O)C[C@H]3O[C@@H]1C[C@@H](N)[C@@H](O)[C@@H](C)O1 |  | 0.891 µM (active)
Cc1ccn2c(Nc3ccccc3C)c(-c3ccccn3)nc2c1 |  | 8.91 µM (active)
CCN(CC)C(=O)C1=C(C)N(CCC2=CCCCC2)C(=O)C(CC(=O)NC(c2ccccc2)c2ccccc2)C1 (configuration not stated) | -26.1% (inactive) | 
O=C(Nc1nc(NC(=O)c2ccco2)n(-c2ccccc2)n1)c1ccccc1 |  | 12.6 µM (active)
COC(=O)c1c(NC(=O)/C=C/C(=O)O)sc(C)c1-c1ccc(C(C)C)cc1 |  | 20 µM (active)
O=C(N/N=C/c1cc(Br)ccc1O)c1ccncc1 | -12.8% (inactive) | 
O=C(NCC1CCCO1)c1cccc(Oc2ccc([N+](=O)[O-])cc2Cl)c1 (configuration not stated) | 12.9% (inactive) | 
O=C(Nc1ccc(NC(=O)c2ccc(Cl)cc2Cl)cc1)c1cccs1 | -25.7% [at 57.5 µM] (inactive) | 
Clc1ccc(-c2cc(C3CCNCC3)[nH]n2)c(Cl)c1 | 26.4% [at 57.5 µM] (inactive) | 
O=C(NN=C(c1ccccc1)c1ccccn1)c1ccccc1 |  | 3.16 µM (active)
CCOC(=O)Cn1cc(C(=O)c2ccco2)c2ccccc21 | 0.882% (inactive) | 
O=C(CNC(=O)c1ccccc1O)N/N=C/c1cc(Br)ccc1OC(=O)/C=C/c1ccco1 | 13% (inactive) | 
CCOC(=O)N(C)c1c(CC)nc2c(OCc3ccccc3OC)cccn12 | 14.1% [at 57.5 µM] (inactive) | 
CCCc1ccc(O)c(N=Cc2cc(Br)cc(OCC)c2O)c1 | -3.44% [at 57.5 µM] (inactive) | 
CCN(CC)CCNC(=O)c1ccc(NC(=O)c2ccccc2-c2ccc(C(F)(F)F)cc2)cc1 | -22.9% [at 57.5 µM] (inactive) | 

Compound | activity change, negative = cytotoxicity | Potency
COc1c(C)cccc1C(=O)Nc1ccc(N2CCN(C(=O)c3ccccc3C)CC2)cc1 |  | 31.6 µM (active)
CCN1CCN(C(=S)c2ccc(-c3ccccc3)cc2)CC1 | -13.5% [at 57.5 µM] (inactive) | 
CC(OC(=O)c1cc(Br)ccc1O)C(=O)Nc1ccc(S(=O)(=O)N2CCCC2)cc1 (configuration not stated) |  | 28.2 µM (active)
COc1cc(OC)c(OC)cc1/C=C1\CC(C)C/C(=C\c2cc(OC)c(OC)cc2OC)C1=O (configuration not stated) | -29.6% [at 57.5 µM] (inactive) | 
O=C(Nc1ccc(F)cc1)c1sccc1SCc1cccc(C(F)(F)F)c1 | -14.2% [at 57.5 µM] (inactive) | 
O=S(=O)(c1ccc(F)cc1)c1snnc1-c1ccccc1 |  | 10 µM (active)
CC(C)N(Cc1ccccc1)C(=O)/C=C/c1ccccc1[N+](=O)[O-] | -9.06% [at 57.5 µM] (inactive) | 
CC(C)C[C@H](N)c1cn([C@@H](CCCCN)C(=O)N2CCNCC2)nn1 | 6.2% (inactive) | 
O=C(Nc1ccc[n+](CC(=O)c2cccc3ccccc23)c1)c1ccccc1 |  | 3.16 µM (active)
Cc1ccccc1SCC(=O)N1CCN(c2ccc(C(F)(F)F)cn2)CC1 | -1.97% (inactive) | 
CC(C)C(CCNCc1ccccn1)c1ccc(Cl)cc1 (configuration not stated) | 5.83% [at 57.5 µM] (inactive) | 
O=C(N/N=C(\c1ccccc1)c1ccccn1)c1ccccc1Cl |  | 7.94 µM (active)
COC(=O)c1ccsc1NC(=O)CN1CCN(Cc2ccc3c(c2)OCO3)CC1 | 9.4% [at 57.5 µM] (inactive) | 
COc1cc(OC)cc(-c2cc3nc(C)c(CCC(=O)NCc4ccccc4)c(C)n3n2)c1 | 0.755% [at 57.5 µM] (inactive) | 
N#C/C(=C/c1ccc(Sc2nc3ccccc3[nH]2)o1)c1cccc(F)c1 | -26.5% (inactive) | 
CC(SC(C)C(=O)NN=Cc1cccc(Cl)c1)C(=O)NN=Cc1cccc(Cl)c1 (configuration not stated) | -17.2% (inactive) | 
Cc1ccc(NS(=O)(=O)c2cc3c4c(cccc4c2)C(=O)NC3=O)cc1C | -14.4% (inactive) | 
COc1ccc(NS(=O)(=O)c2ccc(C(=O)Nc3c(C)n(C)n(-c4ccccc4)c3=O)cc2)cc1 | 6.71% (inactive) | 
Cn1c(=O)c2c(nc(CN3CCN(Cc4ccccc4)CC3)n2Cc2ccc(Cl)cc2)n(C)c1=O |  | 25.1 µM (active)
Cc1nnc(SCC(N)=O)n1CC1CCCO1 (configuration not stated) | -21.6% [at 57.5 µM] (inactive) | 
CCc1nnc(NC(=O)c2ccc(S(=O)(=O)N(C)c3ccccc3)cc2)o1 | -10.5% (inactive) | 
CCCc1nc(NC2CCCCC2)c(C#N)c2c1COC(C)(C)C2 | 16.2% (inactive) | 
Cc1ccccc1C(=O)N/N=C/c1ccc([N+](=O)[O-])s1 |  | 22.4 µM (active)

Reference: PubChem BioAssay AID1745849 (National Center for Advancing Translational Sciences (NCATS), 2022)
